An excerpt weighted towards active compounds, which were near 2.9% of everything screened.
SNCA expr inh = SNCA gene expression inhibition | Potency, µM (titrated, usually from 57.2 µM), without a hit: at the highest dose activity change, negative = inhibition, usual class: inhibitors | AID 1671194 | 140,000 compounds, 0.17% hits | HEK-293 SNCA-luciferase knock-in, luminescence, 24 h;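 note: potency is the fitted concentration of half-maximal effect; plate controls were DMSO cells for no effect and cell-free wells for full effect; nearly all actives have a fitted effect of over 45% in size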
KDM5B inhibitor = blocks human KDM5B histone demethylase activity. Q9UGL1. KDM5B demethylase, FDH-coupled NADH fluorescence (FDH is formaldehyde dehydrogenase). Potency, µM (titrated, usually from 57.7 µM), hits mostly inhibitors. 220,000 compounds, 2.6% hits; note: potency is the fitted concentration of half-maximal effect; 0% is about no effect; nearly all actives have a fitted effect of over 70% in size
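Here, H3K4me3 peptide (12.5 µM in substrate mix) is demethylated by KDM5BΔAP, 200 nM final, after 10 min compound exposure. Formaldehyde product is coupled through FDH (0.25 U/mL in mix) to NADH fluorescence; 30-min ΔRFU feeds dose-response curves.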
IP6K1 inh = IP6K1 kinase inhibition | Q92551 | IP6K1 kinase, ADP-Glo luminescence, 2 h; hits give low values | activity change, % (series mostly up to about 58 µM) | 140,000 compounds, 0.81% hits | AID 1645851; in the data active = activity change below about -25%; note: % is set by controls: 0 for no effect and ±100 for the full control effect
Target sequence (Q92551 whole entry, looked up): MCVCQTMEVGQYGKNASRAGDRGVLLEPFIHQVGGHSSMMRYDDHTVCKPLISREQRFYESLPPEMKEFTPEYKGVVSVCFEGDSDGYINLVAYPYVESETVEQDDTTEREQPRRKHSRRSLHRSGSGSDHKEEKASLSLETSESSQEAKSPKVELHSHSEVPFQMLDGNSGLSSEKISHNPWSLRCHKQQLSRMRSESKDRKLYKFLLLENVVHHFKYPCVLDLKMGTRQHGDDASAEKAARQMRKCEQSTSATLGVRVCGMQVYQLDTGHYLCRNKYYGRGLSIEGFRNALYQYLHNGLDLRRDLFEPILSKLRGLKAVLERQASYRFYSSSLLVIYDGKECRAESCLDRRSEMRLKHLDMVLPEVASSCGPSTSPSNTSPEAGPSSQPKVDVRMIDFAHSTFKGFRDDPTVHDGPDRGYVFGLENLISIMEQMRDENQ
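ADP-Glo luminescence measures ADP made by human IP6K1 during a 2 h RT reaction with ATP/IP6 (mix at 1.3 mM/130 uM); top library doses 57.5 and 19.1 uM final.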
HEK293 viab = counter-screen for SNCA expression inhibitors: cell viability; HEK-293-SNCA-luc viability, GF-AFC fluorescence, 24 h; AID 1671193; Potency, µM (titrated, usually from 57.1 µM), without a hit: at the highest dose activity change, negative = cytotoxicity, actives largely listed as cytotoxic; 150,000 compounds, 0.12% hits;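 note: potency is the fitted concentration of half-maximal effect; 0% = DMSO-treated cells and -100% = medium-only wells without cells; nearly all actives have a fitted effect of over 30% in size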
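HEK-293-SNCA-luc cells (1500/well) plated 24 h, then exposed 24 h to a dilution series; GF-AFC added 30 min at 37C, fluorescence 405/540 nm; normalised to medium-only and DMSO wells, Hill fit.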
The depositor's hits bear a star; i = inactive; ? = inconclusive; . = no result given; [ ] = another dose, or the depositor's remark. Unless noted, calls come from the whole dose curve; as a rule, active = well fitted curve in the direction sought with a large enough effect; inconclusive = small, poorly fitted or top-dose-only effect, or another doubt; inactive = no such curve, though single readings can be large; an effect the other way counts as inactive or inconclusive.

SMILES | SNCA expr inh | KDM5B inhibitor | IP6K1 inh | HEK293 viab
CCc1ccccc1NC(=O)C(CC)Oc1ccccc1-c1nnc(-c2ccccc2)o1 (centres undefined) | 8.91µM* | i | 22.8 | ?
COc1ccc(-c2cccc(C(=O)N3CCC(Cc4ccccc4)CC3)c2)nn1 | . | . | 16.3 | .
COc1ccc(C(=O)N2C[C@@H]3C[C@H](C2)c2ccc(NS(=O)(=O)c4cccc(C(F)(F)F)c4)c(=O)n2C3)cc1 | -0.8% | i | 2.7 | -15.4%
N#CC1CCN(C(=O)C2CCc3nnc(-c4ccc(Cl)cc4Cl)n32)CC1 (centres undefined) | 7.2% | i | 6.9 | -0.5%
COCCNC(=O)c1c(C)sc2ccn(Cc3ccc(F)cc3)c(=O)c12 | -10.7% | i | -0.1 | 4.2%
CNC(=O)c1cc(C2CC2)nc2onc(C3CCN(C(=O)c4cccc(Cl)c4)C3)c12 (centres undefined) | . | . | -10.9 | .
O=C(NCc1cccc(Cl)c1)C1CCN(C(=O)c2ccc(-c3cccs3)cc2)CC1 | . | . | -1.9 | .
CN(C(=O)c1cc2ccccc2oc1=O)C1CCCN(CCCc2ccccc2)C1 (centres undefined) | -12.8% | ? | 5.6 | -7.8%
CN1CCC(CNc2nccc(C3(c4ccccc4Cl)CCNCC3)n2)C1 (centres undefined) | -22.3% | ? | 5.4 | -3.2%
N#CC1CCN(C(=O)c2nc(-c3ccc(Cl)cc3Cl)c3ccccn23)CC1 | 53.4% | 28.2µM* | 20.4 | -9.6%
Cn1ncc(CN2CCCC23CCN(c2ccc(C(F)(F)F)cn2)CC3)c1C1CC1 | 6.9% | 22.4µM* | 9.4 | -10.7%
CC(C)CN(C(=O)Cc1c[nH]c2ccccc12)c1nc2ccccc2s1 | . | i | . | .
COc1ccc(Cl)cc1NC(=O)Cn1c(N2CCC(C)CC2)nc(C)cc1=O | -26.9% | 28.2µM* | 11.4 | 10.7%
CN(C)c1cc(=O)c2ccnc(-c3ccc(N4CCOCC4)cc3)c2o1 | 8.9%[87.6 µM] | 31.6µM* | -20.9 | -13.0%[87.6 µM]
O=C(NCc1cccnc1)c1nc(-c2cccc(C(F)(F)F)c2)c2ccccn12 | -3.6% | ? | 29.3 | 4.3%
Cc1cccc(-n2nc(-c3c(C)nc4scc(CC(=O)NC5CC5)n4c3=O)cc2C)c1 | -4.6% | 25.1µM* | 13.3 | ?
CC(NC(=O)C1CCC1)C(=O)N1CCN(c2ccccn2)CC1 (centres undefined) | -15.0% | 22.4µM* | 2.3 | 15.2%
Cc1noc(C)c1CCC(=O)NC1CCCc2c1[nH]c1ccccc21 (centres undefined) | -2.0% | 28.2µM* | 3.0 | -5.1%
CNC(=O)c1cc(-c2ccc(N3CCOCC3)cc2)cc2c1OCCN2Cc1cccnc1 | -25.6% | i | -8.1 | 9.0%
Cn1nc(C(=O)Nc2ccc(Br)cc2F)c2ccccc2c1=O | . | i | . | .
Cc1nc2c(OCC(=O)OC(C)(C)C)cccn2c(=O)c1-c1cc(C)n(-c2cccc(F)c2)n1 | 15.1% | ? | 1.8 | -26.0%
CCNc1ncnc2c1CN(C1CCNCC1)C(=O)CN2C | -17.6% | 56.2µM* | -2.2 | 9.5%
COc1ccccc1CN1CCc2nc(C(=O)Nc3cccc(C(F)(F)F)c3)oc2CC1 | -21.6% | 35.5µM* | 13.8 | -9.8%
CC1CCN(CC(=O)NCCc2c[nH]c3ccccc23)CC1 | . | i | . | .
CN(C)C[C@@H]1CN(c2ncccn2)C[C@H]1NC(=O)Cc1ccccc1F | -19.3% | 31.6µM* | 7.0 | 8.7%
SMILES | SNCA expr inh | KDM5B inhibitor | IP6K1 inh | HEK293 viab
CCCNc1cc(N2CCC(CCC(=O)NCc3ccccc3Cl)CC2)ncn1 | 2.82µM* | i | 21.9 | -7.3%
COCCOC1CN(C2CCN(C(=O)c3ccc(OC)cc3)CC2)C12CCCCC2 (centres undefined) | -3.8% | i | 2.8 | -5.7%
Cc1ccc(C(O)CNC(=O)C2CCC2)cc1 (centres undefined) | . | i | . | .
Cc1ccc(Nc2ccnc(N3CCC(NC(=O)c4ccc(C(F)(F)F)cc4)CC3)n2)cc1 | 25.1µM* | . | -7.2 | ?
Cc1cn2nc(C(=O)NCCc3cccs3)cc2c(N2CCSCC2)n1 | 5.3% | 14.1µM* | 7.0 | 1.7%
CC(NC(=O)c1ccc(-c2nnc3ccc(NC(=O)C4CCC4)cn23)cc1)c1cccs1 (centres undefined) | -7.9% | 28.2µM* | -6.5 | -13.8%
Cc1noc(-c2cccn3c(CNC(=O)c4cc(F)cc(F)c4)nnc23)n1 | -19.3% | ? | -0.4 | -0.8%
O=C(NCC(F)F)C1CCCN(Cc2cccc(-c3cccs3)c2)C1 (centres undefined) | 1.9% | . | -11.0 | 2.6%
Cc1cccc(OCC(=O)N2CCCN(c3cc(-c4ccc(Cl)cc4)[nH]n3)CC2)c1 | ? | 14.1µM* | 9.0 | ?
COc1ccc(CN2Cc3[nH]cnc3C[C@H]2C(=O)N(C)Cc2ccccc2)c2ccccc12 | -21.6% | i | -7.1 | ?
CC(C)(C)c1nc(C(=O)N2CCCC2)n2ccccc12 | ? | 112µM* | -5.1 | -9.2%[87.6 µM]
COc1ccc(-c2nc3cnccn3c2NCCC(=O)Nc2ccc(C)cc2C)cc1 | 32.4% | 25.1µM* | 1.3 | ?
O=C1COc2ccc(Nc3ccccc3)nc2CN1Cc1ccccc1 | -28.0%[87.6 µM] | ? | -20.9 | -6.1%[87.6 µM]
COc1cc(SC)ccc1C(=O)Nc1ccc(S(=O)(=O)Nc2nccc(C)n2)cc1 | 30.7% | i | 0.8 | 2.4%
Cc1cccc(-c2nccc3c(=O)cc(N4CCN(C)CC4)oc23)c1 | -16.2%[87.6 µM] | 35.5µM* | -15.9 | ?
COc1ccc(-c2nc(Cn3c(-c4cccc(Cl)c4)nc(C)c(CCO)c3=O)c(C)o2)cc1 | 17.4% | 28.2µM* | 3.1 | 5.8%
CNc1ncc(C(=O)N2CCCC(CCc3ccc(F)cc3)C2)cn1 (centres undefined) | -10.6% | 20µM* | 17.8 | -1.2%
CN1Cc2cccn2CC1CNC(=O)c1cnn(C)c1 (centres undefined) | -12.0% | 22.4µM* | 15.0 | -2.2%
Cc1ccccc1-c1nc2cnccn2c1NCCC(=O)N1CCC(C)CC1 | ? | 28.2µM* | 18.9 | 14.4%
COc1ccc(OC(=O)c2nc(SCc3ccc(F)cc3)ncc2Cl)cc1 | -7.6% | i | -19.0 | 3.0%
CC(=O)N1CCN(c2cc(-c3noc([C@@H]4CCCN4Cc4ccc(N(C)C)cc4)n3)ccn2)CC1 | -11.4% | 28.2µM* | 10.5 | -5.3%
CC(C)CC(=O)Nc1n[nH]c2c1CN(C(=O)C1CCN(C)CC1)C2(C)C | 0.541µM* | . | 5.2 | ?
Cc1ccc(C(=O)N2CCN(c3nnc4ccccn34)CC2)cc1 | -7.5% | 28.2µM* | 17.6 | 7.2%
CN(CCNC(=O)C1CCN(CC(F)(F)F)CC1)C1CC1 | . | i | . | .
C=CCO[C@@H]1CCN2C(=O)c3cc(-c4cc(Cl)ccc4OC)ccc3NC(=O)[C@H]12 | ? | ? | 9.9 | ?
COc1ccc(CN2Cc3[nH]cnc3C[C@H]2C(=O)NC2CCCCC2)c2ccccc12 | -1.2%[87.6 µM] | 35.5µM* | 15.2 | -27.4%[87.6 µM]
